D1 PAM – Potentiators of Human D1 Dopamine Receptor: qHTS; D(1A) dopamine receptor (Homo sapiens), P21728; HEK293 TREx D1 cells, calcium flux, dopamine EC20 potentiation; potentiation, % at 10 µM; actives 0.036% (n = 360,000); AID 504651, 2011; in the data active = potentiation above about 30%; note: 0% is about no effect
Target sequence (P21728 whole entry, looked up): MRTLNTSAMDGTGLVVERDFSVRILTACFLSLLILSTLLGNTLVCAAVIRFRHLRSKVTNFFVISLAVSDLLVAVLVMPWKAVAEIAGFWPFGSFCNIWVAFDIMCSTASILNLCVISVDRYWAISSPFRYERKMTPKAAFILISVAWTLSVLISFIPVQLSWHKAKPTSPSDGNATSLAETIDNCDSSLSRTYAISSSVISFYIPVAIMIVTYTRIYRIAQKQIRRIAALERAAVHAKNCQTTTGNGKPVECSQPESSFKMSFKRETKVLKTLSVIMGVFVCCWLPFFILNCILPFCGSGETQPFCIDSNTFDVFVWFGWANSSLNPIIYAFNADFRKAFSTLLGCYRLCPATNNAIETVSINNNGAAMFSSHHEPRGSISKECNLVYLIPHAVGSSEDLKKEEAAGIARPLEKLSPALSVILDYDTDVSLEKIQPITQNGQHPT
D3 antag – qHTS of D3 Dopamine Receptor Antagonist: qHTS. D3R cells, DiscoveRx beta-arrestin luminescence, antagonist mode; stronger effect = lower value. AID 652054, 2013. actives 2.5% (n = 360,000). max response, negative = inhibition, %. D(3) dopamine receptor (Homo sapiens), P35462; in the data active = max response below about -50%; inconclusive = no clear call, values can overlap the other calls; note: % is set by controls: 0 for no effect and ±100 for the full control effect
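Cells expressing the human receptor were seeded at 1500 cells/well, incubated overnight at 37 degrees C in 5% CO2, then exposed to library compounds with dopamine controls for 90 minutes at 37 degrees C before luminescent detection.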
D1 agonist – Allosteric Agonists of the Human D1 Dopamine Receptor: qHTS. D(1A) dopamine receptor (Homo sapiens), P21728. HEK293 T-REx D1 cells, calcium flux, agonist mode. activation, % at 2 µM. actives 1% (n = 360,000). AID 504660, 2011; in the data active = activation above about 30%; note: 0% is about no effect
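Tetracycline-induced HEK293 TREx D1 cells, force-coupled to calcium signalling, were dye-loaded with a no-wash calcium kit. Compound was pin-added after a 10 s baseline. Fluorescence was read kinetically at 1 cycle/s for 180 s, with calcium rises flagged as agonism.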
D1 antagonist – Antagonist of Human D 1 Dopamine Receptor: qHTS. D(1A) dopamine receptor (Homo sapiens), P21728. HEK293 TREx D1 cells, calcium flux, dopamine EC80; stronger effect = lower value. activity change, negative = inhibition, % at 10 µM. actives 3.2% (n = 360,000). AID 504652, 2011; in the data active = activity change below about -30%; note: % is set by controls: 0 for no effect and ±100 for the full control effect
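After overnight tetracycline induction at 30 C, force-coupled D1 HEK293 cells took up a no-wash calcium dye at room temperature. Compounds were added and monitored 180 s, and the response to EC80 dopamine was then recorded.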
D3 ag – qHTS of D3 Dopamine Receptor Agonist: qHTS; D(3) dopamine receptor (Homo sapiens), P35462; D3R DiscoveRx beta-arrestin cells, luminescence, 90 min; max activation, %; actives 0.58% (n = 410,000); AID 652048, 2013; in the data active = max activation above about 30%; note: 0% is about no effect
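Agonist mode: compounds and dopamine controls were applied to plated cells for 90 min at 37 degrees C after an overnight attachment at 1500 cells/well. Luminescent read-out followed 30 - 60 minutes at room temperature with DiscoveRx detection reagent.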
An asterisk follows results filed as active; ? = inconclusive; nt = no result given. Most compounds without a hit are left out; they make up all but 6% or so of the library.

SMILES	D1 PAM	D3 antag	D1 agonist	D1 antagonist	D3 ag
CCOC(=O)C1(Cc2cccc(OC)c2)CCN(CC(O)CO)CC1 (stereo not drawn)	-6	-1	1	-44*	-3
CCCCOC(=O)c1ccc(NC(=O)/C(C#N)=C/c2ccc(-c3ccccc3)o2)cc1	7	nt	127*	0	0
CC(=O)NC1=NN(C(C)=O)C(C)(c2cccnc2)S1 (stereo not drawn)	-2	5	7	-46*	0
Cc1ccc(OCC(=O)NCC(=O)OCc2cc(=O)n3nc(CC(C)C)sc3n2)cc1	-9	nt	1	-36*	-15
COc1ccc(OC)c(C(c2nnnn2Cc2ccccc2)N2CCC(C(N)=O)CC2)c1 (stereo not drawn)	-5	0	2	-45*	-2
O=C1C(c2ccc(F)cc2)N(CCc2ccccc2)C(=O)CN1C1CCCCCC1 (stereo not drawn)	0	nt	-3	10	10
CC1CN(CCCCOc2ccc3ccccc3c2)CC(C)O1 (stereo not drawn)	-1	?	15	2	-21
Cc1ccc(OCc2nc(-c3cccs3)no2)c([N+](=O)[O-])c1	-5	2	9	-21	5
CSc1ccccc1OCc1cc(C(=O)NCc2cccc(C)n2)no1	-9	-19	2	-5	4
COc1ccc(CN2CCC(C)(Oc3ccc4c(c3)OCO4)C2)c2ccccc12 (stereo not drawn)	nt	0	nt	nt	-7
O=C(CCCCn1c(=O)[nH]c2ccccc2c1=O)NC1CCN(Cc2ccccc2)CC1	-1	0	-3	-2	-4
O=C(NCc1cccnc1)c1ccc(-c2cccc(Cl)c2Cl)o1	-5	-25	9	-6	-17
COc1ccc(C2=NOC(C(=O)NCC(C)C)C2)cc1 (stereo not drawn)	3	-90*	3	-19	-2
CN(Cc1ccccc1)C(=O)c1ccc(CSc2nc3cccnc3n2Cc2ccccc2)cc1	-3	nt	19	2	3
O=C(Nc1ccc(N2CCN(C(=O)c3ccccc3)CC2)cc1)c1ccc2c(c1)OCCO2	0	43	13	-10	27
CC(c1ccc(F)cc1)n1cc(C(=O)NCc2ccccn2)nn1 (stereo not drawn)	-4	9	22	14	3
CN1CCN(CCCN2c3ccccc3Sc3ccc(S(=O)(=O)N(C)C)cc32)CC1	-1	-53*	52*	-94*	-23
Cc1ccc(NC(=O)CCS(=O)(=O)c2ccc(Br)s2)cc1	-8	-9	4	-53*	-18
CCC(=O)Nc1nc2n(n1)C(c1ccc(OC)cc1)C=C(c1ccccc1)N2 (stereo not drawn)	-2	nt	69*	-3	nt
CCCCCNS(=O)(=O)c1cc2c3c(c1)CCC(=O)N3CCC2	-10	6	15	-30*	8
CSC1=NSC2=NC(=O)/C(=C\c3coc4ccccc4c3=O)C(=N)N12	4	4	306*	-48*	1
CNc1cnn(-c2ccccc2)c(=O)c1Cl	-1	2	2	-71*	-5
CCCNC(=O)c1c(NC(=O)c2ccccc2F)sc2c1CCCCC2	2	nt	0	18	-2
O=C(NCc1ccc(F)cc1)c1cc(C2CCCN(C(=O)c3cccs3)C2)on1 (stereo not drawn)	nt	-1	nt	nt	-1
CCN(CC)c1ccc2nc3ccccc3[n+](CC)c2c1	-1	-65*	5	9	-24
COc1ccc(CNC(=O)C(=O)Nc2c3c(nn2-c2ccccc2)CSC3)cc1	-1	nt	10	nt	-2
N#Cc1cccc(NC(=O)Nc2cccs2)c1	-10	25	42*	-53*	-5
CN1C2CCC1/C(=C\c1ccccc1F)C(=O)/C2=C/c1ccccc1F	-2	-54*	1	-5	-8
Cc1cccc(CNc2ncnc3ccc(-c4cccc(Cl)c4)cc23)c1	-2	nt	3	-16	nt

Compound activity as filed in PubChem.
